The values below come from article PMC7862700, “An all-to-all approach to the identification of sequence-specific readers for epigenetic DNA modifications on cytosine”.

What all share (assay): DAPPL (digital affinity profiling via proximity ligation, sequencing); 10 mM Tris-HCl pH 7.5, 50 mM NaCl, 1 mM DTT, 4% glycerol, room temperature, 30 min; GST-TFs on glutathione beads, 16-mer random dsDNA library, 0.1% formaldehyde crosslink after washing; high values mean tight binding
One assay concerns the target ETV5 (Homo sapiens, UniProt P41161 1-510). The conditions noted are these: protein: recombinant; tags: N-terminal GST; dsDNA, one strand shown. Summed up: (§1)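 In yeast, human transcription factors were expressed with a GST fusion, then pulled down on glutathione beads and given DNA barcodes. Pooled with a tag-only sample, they were exposed to 200 nmole of a 16-mer random double-stranded DNA library (Tris/NaCl/DTT/glycerol buffer, room temperature, 30 min), washed, crosslinked with 0.1% formaldehyde, proximity-ligated using BsaI/T4 ligase for 1 h at 37 °C, PCR-amplified and read on an Illumina NextSeq500. Each hexamer's frequency of reads for a factor, divided by the matching frequency for the tag-only sample, gives the binding signal.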

The target of a further assay is HSF1 (Homo sapiens, UniProt Q00613 1-529). The conditions noted are these: protein: recombinant; tags: N-terminal GST; chain copies: 3; dsDNA, one strand shown. The method in brief:
as §1

The next assay deals with T1, SPIC (Homo sapiens, UniProt Q8N5J4 1-248).
T1 sequence: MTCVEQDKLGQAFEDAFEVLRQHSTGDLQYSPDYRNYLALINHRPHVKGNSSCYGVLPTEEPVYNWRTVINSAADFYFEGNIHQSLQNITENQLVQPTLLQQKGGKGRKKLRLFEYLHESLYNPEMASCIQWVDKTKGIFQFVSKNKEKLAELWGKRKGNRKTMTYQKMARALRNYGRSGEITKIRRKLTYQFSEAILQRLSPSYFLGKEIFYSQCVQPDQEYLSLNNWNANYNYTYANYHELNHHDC
The conditions noted are these: protein: recombinant; tags: N-terminal GST; dsDNA, one strand shown. Summed up: as §1

For another assay, the target named is ELF4 (Homo sapiens, UniProt Q99607 1-663). The conditions noted are these: protein: recombinant; tags: N-terminal GST; dsDNA, one strand shown. The method in brief:
as §1

A further assay deals with T2, ELK4 (Homo sapiens, UniProt P28324-2 1-405).
T2 sequence: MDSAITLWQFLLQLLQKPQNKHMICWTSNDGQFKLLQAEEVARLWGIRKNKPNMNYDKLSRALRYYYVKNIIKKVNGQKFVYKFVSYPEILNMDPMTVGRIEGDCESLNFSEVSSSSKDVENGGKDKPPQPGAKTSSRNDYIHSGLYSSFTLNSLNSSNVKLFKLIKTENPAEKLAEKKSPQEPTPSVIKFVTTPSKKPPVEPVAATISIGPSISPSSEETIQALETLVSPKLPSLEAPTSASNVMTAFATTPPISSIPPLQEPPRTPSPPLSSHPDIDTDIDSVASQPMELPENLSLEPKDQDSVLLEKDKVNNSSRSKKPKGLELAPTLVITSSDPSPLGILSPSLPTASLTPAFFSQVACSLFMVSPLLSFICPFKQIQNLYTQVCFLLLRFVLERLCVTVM
The conditions noted are these: protein: recombinant; tags: N-terminal GST; dsDNA, one strand shown. Summed up:
as §1

The target in the next assay is T3, ETV2 (Homo sapiens, UniProt O00321 1-342).
T3 sequence: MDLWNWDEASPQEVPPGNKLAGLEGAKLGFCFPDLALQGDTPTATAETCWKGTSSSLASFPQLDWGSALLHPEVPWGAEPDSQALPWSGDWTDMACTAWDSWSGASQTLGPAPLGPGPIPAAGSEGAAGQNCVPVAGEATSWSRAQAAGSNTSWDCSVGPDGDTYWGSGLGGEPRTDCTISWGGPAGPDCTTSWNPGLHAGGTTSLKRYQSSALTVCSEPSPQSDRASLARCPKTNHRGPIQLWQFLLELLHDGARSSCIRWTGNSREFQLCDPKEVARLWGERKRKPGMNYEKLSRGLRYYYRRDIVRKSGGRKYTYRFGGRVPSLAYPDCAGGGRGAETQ
The conditions noted are these: protein: recombinant; tags: N-terminal GST; dsDNA, one strand shown. Summed up:
as §1

The next assay concerns the target T4, ELF3 (Homo sapiens, UniProt P78545 1-371).
T4 sequence: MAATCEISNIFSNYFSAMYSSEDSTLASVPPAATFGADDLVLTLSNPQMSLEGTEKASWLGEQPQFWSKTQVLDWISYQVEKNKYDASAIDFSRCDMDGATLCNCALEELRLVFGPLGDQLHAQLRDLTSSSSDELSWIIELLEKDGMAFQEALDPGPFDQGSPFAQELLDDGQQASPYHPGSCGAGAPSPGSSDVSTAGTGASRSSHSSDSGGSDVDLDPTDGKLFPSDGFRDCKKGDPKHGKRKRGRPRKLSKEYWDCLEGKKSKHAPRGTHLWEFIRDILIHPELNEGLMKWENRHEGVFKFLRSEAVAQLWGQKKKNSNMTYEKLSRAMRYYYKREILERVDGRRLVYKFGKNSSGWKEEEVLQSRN
The conditions noted are these: protein: recombinant; tags: N-terminal GST; dsDNA, one strand shown. Summed up: as §1

In a further assay the target is CRX (Homo sapiens, UniProt O43186 1-299). The conditions noted are these: protein: recombinant; tags: N-terminal GST; dsDNA, one strand shown. Summed up: as §1
CRX, sequence (O43186 whole entry): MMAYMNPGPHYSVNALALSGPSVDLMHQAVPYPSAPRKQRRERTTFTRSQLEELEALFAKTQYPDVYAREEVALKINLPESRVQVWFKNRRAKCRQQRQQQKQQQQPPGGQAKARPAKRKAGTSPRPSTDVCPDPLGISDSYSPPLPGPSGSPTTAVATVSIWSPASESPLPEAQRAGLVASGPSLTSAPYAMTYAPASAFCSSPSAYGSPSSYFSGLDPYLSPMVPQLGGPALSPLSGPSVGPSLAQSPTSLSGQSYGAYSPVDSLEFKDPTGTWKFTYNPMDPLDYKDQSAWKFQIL
A further assay deals with ETV1 (Homo sapiens, UniProt P50549 1-477). The conditions noted are these: protein: recombinant; tags: N-terminal GST; dsDNA, one strand shown. Summed up: as §1
ETV1, sequence (P50549 whole entry): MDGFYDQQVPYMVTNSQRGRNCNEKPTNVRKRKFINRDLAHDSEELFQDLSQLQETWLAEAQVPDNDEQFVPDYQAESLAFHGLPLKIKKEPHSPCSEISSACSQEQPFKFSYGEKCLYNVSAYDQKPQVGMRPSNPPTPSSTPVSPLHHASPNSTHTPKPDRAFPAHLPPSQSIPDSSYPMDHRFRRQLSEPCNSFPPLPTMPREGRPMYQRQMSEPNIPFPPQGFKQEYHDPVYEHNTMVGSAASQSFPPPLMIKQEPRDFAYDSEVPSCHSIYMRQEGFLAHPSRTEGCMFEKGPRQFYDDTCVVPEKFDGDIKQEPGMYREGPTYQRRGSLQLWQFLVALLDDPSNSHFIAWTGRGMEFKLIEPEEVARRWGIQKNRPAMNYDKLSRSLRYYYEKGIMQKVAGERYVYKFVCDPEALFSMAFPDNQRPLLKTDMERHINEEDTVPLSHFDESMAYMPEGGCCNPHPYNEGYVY
The target of a further assay is T5, FEV (Homo sapiens, UniProt Q99581 1-238).
T5 sequence: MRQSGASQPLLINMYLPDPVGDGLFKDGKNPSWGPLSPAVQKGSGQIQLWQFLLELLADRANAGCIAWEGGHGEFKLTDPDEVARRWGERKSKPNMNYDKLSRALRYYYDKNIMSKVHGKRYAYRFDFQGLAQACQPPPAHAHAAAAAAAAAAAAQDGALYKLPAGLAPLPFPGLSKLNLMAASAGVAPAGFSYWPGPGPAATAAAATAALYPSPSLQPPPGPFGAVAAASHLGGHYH
The conditions noted are these: protein: recombinant; tags: N-terminal GST; dsDNA, one strand shown. Summed up:
as §1

HSF1, sequence (Q00613 whole entry): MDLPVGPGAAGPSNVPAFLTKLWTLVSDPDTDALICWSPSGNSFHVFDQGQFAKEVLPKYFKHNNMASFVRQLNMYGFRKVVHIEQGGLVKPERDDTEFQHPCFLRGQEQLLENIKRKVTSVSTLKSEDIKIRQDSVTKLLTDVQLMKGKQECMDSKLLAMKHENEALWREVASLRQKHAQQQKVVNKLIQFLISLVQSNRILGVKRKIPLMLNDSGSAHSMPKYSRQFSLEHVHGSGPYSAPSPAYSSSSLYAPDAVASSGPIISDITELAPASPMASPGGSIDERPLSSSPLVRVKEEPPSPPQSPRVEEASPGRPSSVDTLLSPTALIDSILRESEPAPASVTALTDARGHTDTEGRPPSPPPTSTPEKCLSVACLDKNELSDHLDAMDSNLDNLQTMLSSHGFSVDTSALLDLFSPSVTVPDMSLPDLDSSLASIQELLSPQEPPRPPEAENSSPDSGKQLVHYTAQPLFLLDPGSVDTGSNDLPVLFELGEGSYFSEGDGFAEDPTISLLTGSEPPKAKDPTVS
ETV5, sequence (P41161 whole entry, the tested form may be a part): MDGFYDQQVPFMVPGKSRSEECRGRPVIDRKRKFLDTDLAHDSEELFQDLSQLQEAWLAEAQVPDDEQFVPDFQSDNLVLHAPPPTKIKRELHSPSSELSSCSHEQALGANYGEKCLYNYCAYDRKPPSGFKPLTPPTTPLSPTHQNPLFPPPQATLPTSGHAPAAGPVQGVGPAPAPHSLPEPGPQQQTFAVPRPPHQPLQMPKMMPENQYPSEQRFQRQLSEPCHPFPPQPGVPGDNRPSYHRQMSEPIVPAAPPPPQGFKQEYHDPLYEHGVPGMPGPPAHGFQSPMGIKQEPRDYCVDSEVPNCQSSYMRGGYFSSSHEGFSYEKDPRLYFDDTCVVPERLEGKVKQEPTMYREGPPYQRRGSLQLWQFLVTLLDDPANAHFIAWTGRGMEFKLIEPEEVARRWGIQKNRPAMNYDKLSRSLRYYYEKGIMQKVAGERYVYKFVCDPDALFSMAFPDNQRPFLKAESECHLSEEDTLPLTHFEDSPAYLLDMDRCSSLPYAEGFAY
ELF4, sequence (Q99607 whole entry): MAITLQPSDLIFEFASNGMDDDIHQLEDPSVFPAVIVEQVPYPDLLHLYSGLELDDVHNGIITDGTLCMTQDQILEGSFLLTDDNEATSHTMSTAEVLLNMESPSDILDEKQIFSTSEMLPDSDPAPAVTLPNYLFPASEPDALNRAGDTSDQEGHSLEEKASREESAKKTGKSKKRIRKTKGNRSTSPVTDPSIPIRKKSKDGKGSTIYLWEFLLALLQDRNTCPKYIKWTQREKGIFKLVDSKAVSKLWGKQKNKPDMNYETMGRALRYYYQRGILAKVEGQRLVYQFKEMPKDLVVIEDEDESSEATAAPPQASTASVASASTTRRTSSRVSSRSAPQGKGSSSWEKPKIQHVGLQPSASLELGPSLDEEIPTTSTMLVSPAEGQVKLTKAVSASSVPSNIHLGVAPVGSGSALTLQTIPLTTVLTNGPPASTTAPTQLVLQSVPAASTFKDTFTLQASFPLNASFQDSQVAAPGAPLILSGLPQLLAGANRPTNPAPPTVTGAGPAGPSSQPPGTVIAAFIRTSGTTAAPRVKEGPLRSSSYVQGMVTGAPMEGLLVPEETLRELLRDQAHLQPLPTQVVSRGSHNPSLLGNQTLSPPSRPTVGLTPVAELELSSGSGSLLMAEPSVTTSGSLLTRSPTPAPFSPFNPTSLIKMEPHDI

In the case of TAGGTT, the binding signal was 1.13 fold enrichment (6-mer frequency, TF over GST control) in the assay with ETV5; 1.18 fold enrichment (6-mer frequency, TF over GST control) with HSF1; 1.16 fold enrichment (6-mer frequency, TF over GST control) with SPIC; 1.09 fold enrichment (6-mer frequency, TF over GST control) with ELF4; 1.12 fold enrichment (6-mer frequency, TF over GST control) in the assay with ELK4; 1.33 fold enrichment (6-mer frequency, TF over GST control) with ETV2. Moreover, the binding signal in the assay with ELF3 is 1.14 fold enrichment (6-mer frequency, TF over GST control); with CRX, 1.25 fold enrichment (6-mer frequency, TF over GST control); with ETV1, 1.13 fold enrichment (6-mer frequency, TF over GST control).

Regarding TAAGGT, the binding signal in the assay with ETV5 is 1.12 fold enrichment (6-mer frequency, TF over GST control); with HSF1, 1.1 fold enrichment (6-mer frequency, TF over GST control); with SPIC it was 1.11 fold enrichment (6-mer frequency, TF over GST control); with ELF4, 1.19 fold enrichment (6-mer frequency, TF over GST control); with ELK4 it was 1.06 fold enrichment (6-mer frequency, TF over GST control); with ETV2 it was 1.08 fold enrichment (6-mer frequency, TF over GST control). In addition, the binding signal with ELF3 was 1.08 fold enrichment (6-mer frequency, TF over GST control); with CRX, 1.38 fold enrichment (6-mer frequency, TF over GST control); in the assay with ETV1, 1.1 fold enrichment (6-mer frequency, TF over GST control).

With TAGTAA, the binding signal was 1.05 fold enrichment (6-mer frequency, TF over GST control) in the assay with ETV5; 1.54 fold enrichment (6-mer frequency, TF over GST control) in the assay with HSF1; 1.07 fold enrichment (6-mer frequency, TF over GST control) with SPIC; 1.05 fold enrichment (6-mer frequency, TF over GST control) with ELF4; 1.04 fold enrichment (6-mer frequency, TF over GST control) with ELK4; 1.12 fold enrichment (6-mer frequency, TF over GST control) with ETV2. Also, the binding signal is 1.06 fold enrichment (6-mer frequency, TF over GST control) with ELF3; 1.59 fold enrichment (6-mer frequency, TF over GST control) with CRX; 1.07 fold enrichment (6-mer frequency, TF over GST control) in the assay with ETV1.

In the case of TTCTTG, the binding signal was 1.29 fold enrichment (6-mer frequency, TF over GST control) in the assay with FEV; 1.41 fold enrichment (6-mer frequency, TF over GST control) with ETV5; 1.98 fold enrichment (6-mer frequency, TF over GST control) in the assay with HSF1; 1.31 fold enrichment (6-mer frequency, TF over GST control) in the assay with SPIC; 1.43 fold enrichment (6-mer frequency, TF over GST control) with ELF4; 1.34 fold enrichment (6-mer frequency, TF over GST control) in the assay with ELK4. Further, the binding signal with ETV2 is 1.18 fold enrichment (6-mer frequency, TF over GST control); with ELF3, 1.46 fold enrichment (6-mer frequency, TF over GST control); with CRX, 1.55 fold enrichment (6-mer frequency, TF over GST control); with ETV1, 1.47 fold enrichment (6-mer frequency, TF over GST control).

Regarding CTTTCT, the binding signal was 1.47 fold enrichment (6-mer frequency, TF over GST control) with FEV; 1.52 fold enrichment (6-mer frequency, TF over GST control) with ETV5; 2.74 fold enrichment (6-mer frequency, TF over GST control) with HSF1; 1.67 fold enrichment (6-mer frequency, TF over GST control) with SPIC; 1.48 fold enrichment (6-mer frequency, TF over GST control) with ELF4; 1.54 fold enrichment (6-mer frequency, TF over GST control) with ELK4. In addition, the binding signal with ETV2 was 1.65 fold enrichment (6-mer frequency, TF over GST control); in the assay with ELF3, 1.73 fold enrichment (6-mer frequency, TF over GST control); with CRX, 1.76 fold enrichment (6-mer frequency, TF over GST control); with ETV1 it was 1.56 fold enrichment (6-mer frequency, TF over GST control).

For the sequence TTTTGA, the binding signal in the assay with FEV was 1 fold enrichment (6-mer frequency, TF over GST control); with ETV5, 1.19 fold enrichment (6-mer frequency, TF over GST control); with HSF1, 1.12 fold enrichment (6-mer frequency, TF over GST control); with SPIC, 1.21 fold enrichment (6-mer frequency, TF over GST control); with ELF4, 1.19 fold enrichment (6-mer frequency, TF over GST control); in the assay with ELK4 it was 1.22 fold enrichment (6-mer frequency, TF over GST control). Also, the binding signal with ETV2 is 1.2 fold enrichment (6-mer frequency, TF over GST control); with ELF3, 1.25 fold enrichment (6-mer frequency, TF over GST control); with CRX, 1.17 fold enrichment (6-mer frequency, TF over GST control); with ETV1 it was 1.13 fold enrichment (6-mer frequency, TF over GST control).

On to TCACTA, for which the binding signal is 1.11 fold enrichment (6-mer frequency, TF over GST control) with FEV; 1.06 fold enrichment (6-mer frequency, TF over GST control) with ETV5; 1.16 fold enrichment (6-mer frequency, TF over GST control) in the assay with HSF1; 1.16 fold enrichment (6-mer frequency, TF over GST control) with SPIC; 1.12 fold enrichment (6-mer frequency, TF over GST control) with ELF4; 1.28 fold enrichment (6-mer frequency, TF over GST control) with ELK4. Further, the binding signal is 1.18 fold enrichment (6-mer frequency, TF over GST control) with ETV2; 1.19 fold enrichment (6-mer frequency, TF over GST control) with ELF3; 1.27 fold enrichment (6-mer frequency, TF over GST control) with CRX; 1.06 fold enrichment (6-mer frequency, TF over GST control) with ETV1.

Consider ACGTAA, for which the binding signal in the assay with FEV is 1.07 fold enrichment (6-mer frequency, TF over GST control); with ETV5, 1.16 fold enrichment (6-mer frequency, TF over GST control); in the assay with HSF1 it was 1.17 fold enrichment (6-mer frequency, TF over GST control); with SPIC, 1.12 fold enrichment (6-mer frequency, TF over GST control); with ELF4, 1.14 fold enrichment (6-mer frequency, TF over GST control); with ELK4, 1.12 fold enrichment (6-mer frequency, TF over GST control). The binding signal in the assay with ETV2 was 1.12 fold enrichment (6-mer frequency, TF over GST control); with ELF3, 1.07 fold enrichment (6-mer frequency, TF over GST control); in the assay with CRX, 1.27 fold enrichment (6-mer frequency, TF over GST control); with ETV1, 1.12 fold enrichment (6-mer frequency, TF over GST control).
